CCT modulator: High-Throughput Screening for Modulators of Cytosolic Chaperonin Activity | purified chaperonin ATPase assay, HTRF ADP detection, 30 min | activity change, % (test concentration not listed), hits read low | 360,000 compounds, 0.3% hits; in the data active = activity change below about -30%
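First, chaperonin was dispensed at 40 nM or 20 nM final depending on batch activity. Next, compounds were pinned at 76 uM and ATP added at 10 uM. After 30 min at 37 °C, ADP detection reagents ran 30 min at ambient temperature.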
Mm-Cpn inhibitor: Inhibitors of TCP-1 ring complex (TRiC) of Methanococcus maripaludis (MmCpn): qHTS. 330,000 compounds, 0.031% hits. AID 504842, 2011. Chaperonin Mm-Cpn (Methanococcus maripaludis). purified Mm-Cpn ATPase, ADP Transcreener TR-FRET. Potency, µM (titrated, usually from 76.9 µM), actives largely listed as inhibitors; active = well fitted inhibition curve with a large enough effect; inconclusive = small, poorly fitted or top-dose-only effect; also: nearly all actives have a fitted effect of over 80% in size
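Reaction buffer contained 30 mM Tris pH 7.4, 100 mM KCl, 5 mM MgCl2 and 1 mM DTT. Mm-CPN (25 nM final) hydrolysed 10 uM ATP over 30 min at 37°C; ADP was read by HTRF.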
gsp antagonist: qHTS for Antagonists of gsp, the Etiologic Mutation Responsible for Fibrous Dysplasia/McCune-Albright Syndrome: qHTS. 340,000 compounds, 0.4% hits. gsp-mutant cells, cAMP HTRF, 30 min. AID 624288, 2012. Potency, µM (series often up to 76.9 µM), usual class: inhibitors; calls by dose curve; cell line not stated here;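 also: intracellular cAMP measured with PDE inhibitor Ro 20-1724 present during compound exposure; nearly all actives have a fitted effect of over 65% in size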
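G418-selected cells were plated in DMEM/10% FBS for 16-24 h at 37C, then treated with compounds plus the PDE inhibitor […] (300 uM solution added) for 30 min at 37C. Intracellular cAMP was measured by HTRF after 30 min lysis at room temperature.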
gsp ag: qHTS for Agonist of gsp, the Etiologic Mutation Responsible for Fibrous Dysplasia/McCune-Albright Syndrome: qHTS; gsp mutant cells, cAMP HTRF, 30 min; Potency, µM (titrated, usually from 76.9 µM), usual class: activators; 340,000 compounds, 0.13% hits; AID 624287, 2012; active = well fitted activation curve with a large enough effect; inconclusive = small, poorly fitted or top-dose-only effect, or another doubt; inactive = no such curve, though single readings can be large or run the other way; cell line not stated here;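 also: phosphodiesterase inhibitor Ro 20-1724 added with compounds to block cAMP breakdown; nearly all actives have a fitted effect of over 60% in size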
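Cells stably selected in G418 were plated at 2000/well, grown 16-24 hr, then given compounds in DMSO with the PDE inhibitor […] (300 uM solution added) for 30 min at 37C; cAMP was read by HTRF.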
uPA surface inh: qHTS for Inhibitors of Cell Surface uPA Generation; cell surface uPA generation assay, qHTS; Potency, µM (top dose mostly 38.3 µM), hits mostly inhibitors; AID 540303, 2011; 330,000 compounds, 0.31% hits; active = well fitted inhibition curve with a large enough effect; inconclusive = small, poorly fitted or top-dose-only effect; inactive = no such curve, though single readings can be large or run the other way; tested in mouse RAW 264.7 cells; also: nearly all actives have a fitted effect of over 55% in size
TSHR antagonist: Antagonists of the Thyroid Stimulating Hormone Receptor: HTS campaign; 330,000 compounds, 0.2% hits; TSHR-expressing cells, TSH-stimulated cAMP HTRF, 2 h; hits give low values; activity change, negative = inhibition, % at 11.5 µM;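 active = activity change below a set negative limit, meaning inhibition stronger than a set level, cut at about -70% in these data; inconclusive = activity change between two set negative limits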
Target sequence (P16473 whole entry, looked up): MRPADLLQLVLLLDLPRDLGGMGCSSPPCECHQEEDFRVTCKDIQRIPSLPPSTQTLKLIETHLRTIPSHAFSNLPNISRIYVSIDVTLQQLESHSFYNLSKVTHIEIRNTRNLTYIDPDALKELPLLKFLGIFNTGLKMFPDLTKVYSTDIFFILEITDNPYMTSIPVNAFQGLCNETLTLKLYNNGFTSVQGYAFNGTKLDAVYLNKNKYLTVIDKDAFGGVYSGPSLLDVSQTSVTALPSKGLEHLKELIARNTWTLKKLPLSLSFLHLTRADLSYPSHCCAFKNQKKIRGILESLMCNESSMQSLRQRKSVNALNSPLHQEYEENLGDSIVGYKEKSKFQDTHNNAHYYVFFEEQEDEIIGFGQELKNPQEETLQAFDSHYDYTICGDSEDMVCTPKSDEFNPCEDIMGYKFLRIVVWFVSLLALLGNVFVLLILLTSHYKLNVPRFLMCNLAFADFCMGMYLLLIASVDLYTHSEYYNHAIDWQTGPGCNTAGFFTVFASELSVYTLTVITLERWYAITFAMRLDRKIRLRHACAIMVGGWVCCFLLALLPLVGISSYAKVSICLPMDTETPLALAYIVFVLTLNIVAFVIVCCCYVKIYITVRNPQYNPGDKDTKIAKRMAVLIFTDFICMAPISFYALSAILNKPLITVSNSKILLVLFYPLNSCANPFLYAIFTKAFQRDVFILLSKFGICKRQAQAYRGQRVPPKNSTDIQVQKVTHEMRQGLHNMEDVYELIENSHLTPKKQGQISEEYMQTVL
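Competitive HTRF cAMP read-out (cryptate anti-cAMP antibody, cAMP-d2; 30 min, room temperature) in freshly harvested TSHR cells. Compounds added before TSH at EC80 (4nM final), followed by 2 hours' incubation at 37 deg C.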
Of the large screens only hits and unclear results are named; the others gave an inactive call. In the library only some 1.2% were active in any assay of this set; here they are far more common.

CC(=O)c1cccc(NC(=O)COc2cc3oc(=O)c(CC(C)O)c(C)c3cc2Cl)c1 (centres undefined)	gsp antagonist 32µM
C(=N\Nc1nc2ccccc2[nH]1)/c1ccc2c(c1)OCCO2	uPA surface inh inconclusive
CC1CCN(CCCNC(=O)CN2C(=O)CSc3ccc(S(=O)(=O)N4CCC(C)CC4)cc32)CC1	none
COc1ccc(S(=O)(=O)Nc2cccc(N(C)S(C)(=O)=O)c2)cc1C	gsp antagonist inconclusive
C[C@H](NC(=O)c1nc[nH]c1C(=O)NCc1ccccc1)C(=O)OCc1ccccc1	gsp antagonist 11µM
S=C(NCC1CCCO1)N1CCN(c2nc(-c3ccc(Cl)cc3)cs2)CC1 (centres undefined)	gsp antagonist 50µM
CCCCN1C(=O)/C(=C/C=C2\N(C)c3ccccc3C2(C)C)SC1=S	none (no result: CCT modulator, gsp antagonist, gsp ag, uPA surface inh)
CCN(CC)C(=O)c1[nH]cnc1C(=O)N[C@@H](CCCCNC(=O)OC(C)(C)C)C(=O)OC(C)(C)C	CCT modulator -31 (no result: Mm-Cpn inhibitor)
Cc1ccc(-c2nnc(N3CCC(C)CC3)c3ccccc23)cc1	gsp antagonist 25.1µM, uPA surface inh inconclusive
CCCCc1ccc(NC(=O)CSc2nc3ncccc3[nH]2)cc1	none
COc1cc(C(=O)OCCNC(=O)c2cccnc2)cc(OC)c1OC	none
CC(C)C(NC(=O)Cc1ccccc1)C(=O)N1CCN(c2cccc(Cl)c2)CC1 (centres undefined)	gsp antagonist 28µM
O=C(Nc1ccc(NC(=O)c2sc3ccccc3c2Cl)cc1Cl)c1ccco1	CCT modulator -33, gsp ag inconclusive
CCn1cc(CN2CCN(Cc3ccsc3)C(CCO)C2)cn1 (centres undefined)	none
COc1cccc(NC(=O)CN2C(=O)CSc3ccc(S(=O)(=O)N4CCOCC4)cc32)c1	none
CCC(C(=O)Nc1nccs1)(C(F)(F)F)C(F)(F)F	gsp antagonist 32µM (no result: uPA surface inh)
CCC1CCCCN1CCNC(=O)C1CCN(S(=O)(=O)c2cccc3nsnc23)CC1 (centres undefined)	CCT modulator -73.7
CCn1cc([N+](=O)[O-])c(C(=O)N2N=C(c3ccc4ccccc4c3)CC2c2ccccc2O)n1 (centres undefined)	gsp antagonist inconclusive
CCn1cc(/C=N\NC(=O)Cc2ccc([N+](=O)[O-])cc2)c(C)n1	CCT modulator -39
O=C(c1ccncc1)c1ccc(N2CCN(C3CC(=O)N(Cc4cccs4)C3=O)CC2)cc1 (centres undefined)	gsp antagonist 35µM
CCCCn1nc(C(=O)N(C)Cc2nc3ccccc3c(=O)[nH]2)c2ccccc2c1=O	none (no result: Mm-Cpn inhibitor, gsp antagonist, uPA surface inh, TSHR antagonist)
CCOc1ccc(-c2csc(/C(C#N)=C\c3ccc(O)c([N+](=O)[O-])c3)n2)cc1	TSHR antagonist -83
O=c1[nH]c2ccc(S(=O)(=O)N3CCC(Cc4ccccc4)CC3)cc2o1	gsp antagonist 25µM
CC1Sc2ccc(C(=O)NCc3ccccn3)cc2NC1=O (centres undefined)	uPA surface inh 3.2µM
Cn1c(=O)c(=O)n(C)c2cc(S(=O)(=O)N3CCC(Cc4ccccc4)CC3)ccc21	none
N#CC1=C(N)N(c2ccccc2)C(=O)C1	none
Cc1ccc(NC(=O)C2CCCN(S(=O)(=O)c3ccc4[nH]c(=O)ccc4c3)C2)cc1C (centres undefined)	gsp ag inconclusive
COc1ccc(C)cc1NC(=S)N1CC(C)OC(C)C1 (centres undefined)	CCT modulator -47.6
Cc1ccc(-c2noc(C3CCCN(C(=O)c4cccc(F)c4)C3)n2)cc1 (centres undefined)	TSHR antagonist inconclusive
Cc1nc(-c2ccc(F)cc2)c(CC(=O)N(C)CC(=O)Nc2ccc(Cl)c(C(F)(F)F)c2)s1	gsp antagonist 32µM (no result: Mm-Cpn inhibitor, TSHR antagonist)
O=C(CCC1N=C2c3ccccc3N=C(SCC(=O)NCC3CCCO3)N2C1=O)NCc1ccc(F)cc1 (centres undefined)	CCT modulator -46, gsp ag inconclusive
COc1cc(OC)cc(C(=O)NCCN2C(=O)S/C(=C\c3cccs3)C2=O)c1	gsp antagonist 28.2µM
Nc1cc2c(cc1O)CCCC2	none
CCN(CC)CCn1c2c(c(SCC(=O)Nc3ccccc3Cl)nc1=O)CCC2	CCT modulator -33.8 (no result: TSHR antagonist)
CCOCCCn1c(SCC(=O)NC2CCCCC2)nc2ccccc2c1=O	CCT modulator -86 (no result: Mm-Cpn inhibitor, gsp antagonist, uPA surface inh, TSHR antagonist)
CCN(CC)S(=O)(=O)c1ccc(-c2nnc(SCC(=O)N3c4ccccc4CC3C)n2CC)cc1 (centres undefined)	gsp antagonist 28µM
CC(=O)Oc1ccc(/C=N\NC(=O)c2cc3c(ccc4ccccc43)o2)cc1	gsp antagonist 11µM
O=C(NC1CCCCC1)c1n[nH]c2c1CCCCC2	uPA surface inh 3.16µM (no result: gsp ag)
O=C(CSc1nnc(CNC(=O)c2ccco2)o1)Nc1ccc(OC(F)(F)F)cc1	CCT modulator -47.3
O=C(C1CCCCN1S(=O)(=O)c1ccccc1)N1CCN(Cc2ccccc2)CC1 (centres undefined)	none (no result: uPA surface inh)
CN(C)S(=O)(=O)c1cccc(NC(=S)N/N=C/c2cccc(O)c2)c1	none
N/C(=N\OC(=O)N1CCOCC1)c1ccc(Br)cc1	uPA surface inh 10µM
CC1CCc2nn(CC(=O)NCc3ccco3)cc2C1 (centres undefined)	none
c1ccc(Sc2ncnc3c2oc2ccccc23)cc1	none
CN(C)/C=C(/C(=O)c1ccc(Cl)cc1)S(=O)(=O)c1ccc(Cl)cc1	TSHR antagonist -114
CC(c1nnnn1C(C)(C)C)N(Cc1cccnc1)Cc1ccccc1Cl (centres undefined)	gsp antagonist 40µM
O=C(CCCCCn1c(=S)[nH]c2ccc(N3CCOCC3)cc2c1=O)NCc1ccc(Cl)cc1	none
Cc1nc(-c2ccc(C(=O)Nc3cccc(Br)c3)cc2)cs1	gsp antagonist inconclusive, uPA surface inh inconclusive
CCCCOc1ccc(C(=O)N/C(=C\c2cccc([N+](=O)[O-])c2)C(=O)OC(C)C)cc1	none
CC1=[N+](C)c2ccc3ccccc3c2C1(C)C	uPA surface inh 2.2µM
CCc1nnc(NC(=O)CSc2nc(N)c(NC(=O)c3ccc(OC)cc3)c(=O)[nH]2)s1	none
COc1ccc(CN2C(=O)c3cccnc3C2=O)cc1S(=O)(=O)NC1CCCCC1C (centres undefined)	gsp ag inconclusive
Cc1cc(-c2c(C)[nH]n(-c3ccc(Cl)cc3)c2=O)n(-c2ccc(Cl)cc2)n1	gsp antagonist 32µM
CCCNC(=O)COC(=O)c1ccccc1C(=O)N(C)C1CCCCC1	none
CCN(CC)S(=O)(=O)c1cccc(C(=O)Nc2nc3cc4c(cc3s2)OCCO4)c1	TSHR antagonist -78.5
Cc1ccc(-c2nnc(N3CCC(C)CC3)c3ccccc23)cc1C	CCT modulator -43.1 (no result: gsp antagonist)

Source: PubChem BioAssay
